Measured values: PubChem BioAssay (EPA / NIEHS)
Results filed as inconclusive are left out. Calls of active or inactive are those of the source. How the source made its calls: active means hit-call score of the fitted dose curve at least 0.9, where 1 is the maximum; inconclusive means response in the unintended direction; inactive means score below 0.9.

Test: ACEA_ER_AUC_viability: ACEA Biosciences xCELLigence Real-Time Cell Analysis on Estrogen Receptor Agonism for Viability (AID 2283782);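 further: continuous compound exposure with impedance area under curve over 80 h; hit means loss of impedance signal meaning reduced cell growth or viability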
Method in brief: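 T47D cells preconditioned in phenol red-free RPMI with charcoal-stripped FBS, then dosed with 8-point 1:4 series from 100 uM (up to 0.5% DMSO). Impedance monitored up to ~80 h; area-under-curve loss versus DMSO taken as viability.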

SMILES	AC50	outcome
CCCCC/C=C/C=C/C=O	81.1 µM (active)	–
CCCC1CCC(=O)O1 (stereo not drawn)	–	inactive
Cc1ccc(C(C)C)cc1O	–	inactive
CC1COc2ccccc2N1C(=O)C(Cl)Cl (stereo not drawn)	4.69 µM (active)	–
CNC[C@H](O)c1cccc(O)c1	50 µM (active)	–
CCCCCNCCCCC	–	inactive
c1ccc2[nH]ccc2c1	–	inactive
[Ca+2]	–	inactive
CC1=CCC(O)(C(C)C)CC1 (stereo not drawn)	–	inactive
CCC(=O)/C=C/C1C(C)=CCCC1(C)C (stereo not drawn)	–	inactive
CCO[Si](CCCS)(OCC)OCC	–	inactive
CC(CCO)CCc1ccccc1 (stereo not drawn)	50 µM (active)	–
Clc1cccc(Cl)n1	–	inactive
N#Cc1ccccc1	–	inactive
CC(C)(C)C(=O)c1ccccc1	–	inactive
O=C1CCc2ccccc2O1	38 µM (active)	–
Nc1cc(N)cc(C(=O)O)c1	–	inactive

SMILES	AC50	outcome
O=C1c2ccccc2C(=O)N1SC1CCCCC1	50 µM (active)	–
CCC(=O)OCc1ccccc1	–	inactive
CC1=CCC2C(C1)C2(C)C (stereo not drawn)	–	inactive
CC(C)(C)NC(N)=O	–	inactive
CN(C)CCOCCN(C)C	–	inactive
CC1(C)[C@@H]2CC[C@@]1(C)[C@H](O)C2	–	inactive
CC(C)C(C)(C)C(C)(C)C(C)(C)S	–	inactive
O=C1CCCCCCCCCCOCCCCO1	55.4 µM (active)	–
CC(C)(COC(=O)c1ccccc1)COC(=O)c1ccccc1	72.8 µM (active)	–
Nc1ccc(S(=O)(=O)O)c(N)c1	–	inactive
Nc1cc([N+](=O)[O-])ccc1O	9.92 µM (active)	–
COc1cc(C=O)ccc1OC(=O)C(C)C	–	inactive
CC(C)[C@H]1CC[C@@H](C)CC1=O	–	inactive
CC1=CC(=O)NS(=O)(=O)O1	–	inactive
CCCc1ccccc1O	64.2 µM (active)	–
CCCCCOC(=O)CCC	–	inactive
